Screening data: PubChem, National Center for Advancing Translational Sciences (NCATS)
NPC1 promoter act – qHTS Assay for NPC1 Promoter Activators; 320,000 tested, 2.4% active; Potency, µM (top dose mostly 9.22 µM), without a hit: at the top dose activation, hits mostly activators; Huh7 NPC1 promoter luciferase reporter, 24 h; AID 485313, 2010; note: % of control where 0% means no effect; nearly all actives have a fitted effect of over 60% in size
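Huh7 reporter cells (NPC1 promoter driving luciferase) are dosed with compound for 24 h at 37 °C, 5% CO2; luciferase detection reagent is then added and luminescence measured after 10 min at ambient temperature.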
SMN2 splice up – qHTS Assay for Enhancers of SMN2 Splice Variant Expression | HEK293 SMN2-luciferase splicing reporter, luminescence, 30-36 h | Potency, µM (doses to about 46.1 µM), inactives show at the highest dose activity change, positive = activation, usual class: activators | 210,000 tested, 2.8% active; note: % of control where 0% means no effect; nearly all actives have a fitted effect of over 55% in size
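HEK293 cells carry an SMN2 minigene-luciferase reporter in which exon 7 inclusion puts luciferase in frame. Cells were seeded at 2000 cells/well, attached for 10-12 hours, then exposed to compounds for 30-36 hours at 37C before ONE-Glo luminescence.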
ELG1 repair inh – qHTS screen for small molecules that inhibit ELG1-dependent DNA repair in human embryonic kidney (HEK293T) cells expressing luciferase-tagged ELG1 | AID 504467, 2011 | Potency, µM (top dose mostly 46.1 µM), for inactives: at the highest dose activity change, negative = inhibition, usual class: inhibitors | 330,000 tested, 2.3% active | HEK293T ELG1-luciferase reporter, luminescence, 16 h; DNA damage induced by 5-fluorouridine; note: % is set by controls: 0 for no effect and ±100 for the full control effect; nearly all actives have a fitted effect of over 55% in size
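Step one: seed 2,000 cells per well. Step two: pin-transfer compound or DMSO alongside 5-fluorouridine. Step three: incubate 16 hr, 37 °C, 5% CO2. Step four: add ONE-Glo, wait 30 min, read luminescence.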
Rab9 promoter act – qHTS Assay for Rab9 Promoter Activators | 320,000 tested, 2.8% active | Potency, µM (series often up to 9.22 µM), for inactives: top-dose activation, negative = inhibition, actives largely listed as activators | Huh7 Rab9 promoter-luciferase reporter, luminescence, 24 h | AID 485297, 2010; note: % of control where 0% means no effect; nearly all actives have a fitted effect of over 60% in size
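Huh7 cells stably carrying a Rab9 promoter-luciferase reporter, 1500 cells per well in OP-MEM I with 10% FBS, treated with compound 24 hours at 37C. Luciferase activity read by luminescence after 10 minutes with Amplite reagent.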
FLuc modulator – qHTS profiling assay for firefly luciferase inhibitor/activator using purifed enzyme and Km concentrations of substrates (counterscreen for miR-21 project); AID 588342, 2011; purified FLuc, Km substrates, luminescence inhibition; 360,000 tested, 6.9% active; Potency, µM (highest dose often 57.5 µM), inactives show at the top dose activity change, negative = inhibition, hits mostly inhibitors;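 note: plate controls were vehicle for no effect and reference inhibitor for full effect; nearly all actives have a fitted effect of over 55% in size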
Target sequence (P08659 whole entry, looked up): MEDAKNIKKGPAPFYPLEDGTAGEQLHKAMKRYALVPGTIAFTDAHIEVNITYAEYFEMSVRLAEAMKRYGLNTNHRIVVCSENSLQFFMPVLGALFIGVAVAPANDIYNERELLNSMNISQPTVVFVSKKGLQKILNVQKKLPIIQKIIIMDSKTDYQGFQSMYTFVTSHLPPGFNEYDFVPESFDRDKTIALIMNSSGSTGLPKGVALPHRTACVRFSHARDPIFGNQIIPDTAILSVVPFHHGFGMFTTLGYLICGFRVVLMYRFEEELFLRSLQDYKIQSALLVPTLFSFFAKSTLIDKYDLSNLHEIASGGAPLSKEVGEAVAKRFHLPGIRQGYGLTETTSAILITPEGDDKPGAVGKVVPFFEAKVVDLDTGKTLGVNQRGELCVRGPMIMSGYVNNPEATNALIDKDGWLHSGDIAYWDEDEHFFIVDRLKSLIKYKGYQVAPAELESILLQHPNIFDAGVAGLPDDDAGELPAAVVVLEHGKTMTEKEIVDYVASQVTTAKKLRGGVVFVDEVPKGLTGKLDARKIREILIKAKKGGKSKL
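Purified P. pyralis luciferase (10nM final) with 10uM D-luciferin and 10uM ATP (Km levels) in 50mM Tris acetate pH 7.5, 10mM Mg acetate, 0.01% Tween-20, 0.05% BSA; qHTS 6-point titration, ~60 µM downward; luminescence read.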
ELG1 genotox – qHTS screen for small molecules that induce genotoxicity in human embryonic kidney (HEK293T) cells expressing luciferase-tagged ELG1; HEK293T ELG1-luciferase reporter, luminescence, 16 h; Potency, µM (series often up to 46 µM), for inactives: at the highest dose activity change, positive = activation, most hits filed as activators; AID 504466, 2011; 330,000 tested, 1.3% active; note: % of control where 0% means no effect; nearly all actives have a fitted effect of over 60% in size
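16 hr compound incubation (37 °C, 5% CO2) of HEK293T cells carrying luciferase-tagged ELG1; luciferase then measured by ONE-Glo luminescence after 30 min at RT.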
Starred values were filed as active, the others as inactive; ? = inconclusive; . = no result given; [ ] = dose if it differs, or a comment. Shown are actives, neighbours in structure and some others; about 9.3% of the full set was active somewhere. Calls come from the whole dose curve; as a rule, active = well fitted curve in the direction sought with a large enough effect; inconclusive = small, poorly fitted or top-dose-only effect, or another doubt; inactive = no such curve, though single readings can be large; an effect the other way counts as inactive or inconclusive. Potency is the fitted concentration of half-maximal effect.

SMILES | NPC1 promoter act | SMN2 splice up | ELG1 repair inh | Rab9 promoter act | FLuc modulator | ELG1 genotox
CC(=O)c1ccc(NC(=S)N2CCCCCC2)cc1 | 16.8% | ? | ? | ? | ? | ?
CN(C(=O)CC1C(=O)NCCN1Cc1cccc(F)c1F)C1CCOCC1 (stereo unspecified) | 1.0% | . | -1.3% | 1.7% | 5.0% | 9.6%
O=C(Cc1ccc(Cl)c(Cl)c1)Nc1cccnc1 | 2.5% | . | -14.8% | -2.7% | 0.3% | -4.6%
CCOc1cccc(CNc2ccc(O)cc2)c1OCc1ccccc1Cl | 0.4% | -14.0% | 18.4µM* | -3.9% | -15.2% | 0.4%
CC(C)[C@H](NC(=O)c1ccccc1Cl)C(=O)OCC(=O)NCc1ccc2c(c1)OCO2 | . | . | -3.5% | . | . | -0.1%
O=C1c2ccccc2NC(c2ccccc2O)N1c1ccc(F)cc1 (stereo unspecified) | 3.98µM* | . | ? | 3.98µM* | -13.8% | ?
COc1cccc(NC(=O)Nc2cc(C)ccc2F)c1 | 28.6% | 22.3% | ? | 19.6% | 23.9µM* | 6.6%
Cc1ccc(COc2cccc3c2CCN(Cc2ccc(F)cc2)C3=O)cc1 | -8.4% | . | ? | -9.8% | -3.8% | 8.2%
Cc1cccc(C(=O)N[C@H](C(=O)Nc2cc(S(=O)(=O)N3CCCCC3)ccc2C)C(C)C)c1 | -4.2% | -6.0% | ? | -2.1% | 0.9% | -1.7%
O=C(c1ccccc1)N1CCN(c2ncnc3sc4c(c23)CCC4)CC1 | -3.9% | -96.1% | 9.2µM* | -20.1% | 1.6% | -10.1%
CCc1ccc(NC(=O)C2CCN(c3nn4cc(-c5ccc(OC)cc5)nc4s3)CC2)cc1 | . | . | . | . | -2.6% | .
COc1cccc(C(=O)Nc2cccc(OCC(=O)c3ccccc3)c2)c1 | 2.0% | -16.6% | ? | 1.8% | 12µM* | -14.7%
Cc1ccc(C(=O)COC(=O)C(C)N2C(=O)C3C4C=CC(C4)C3C2=O)cc1C (stereo unspecified) | -3.5% | . | 12.6% | -0.5% | 13.5µM* | 2.3%
CSc1ccc(NC(=O)Nc2cc(C)ccn2)cc1 | 0.501µM* | 1.58µM* | ? | 0.447µM* | 0.301µM* | ?
Cc1ccc(C(=O)N2CC(=O)Nc3ccc(F)cc3C2c2ccccc2)cc1[N+](=O)[O-] (stereo unspecified) | 0.2% | -24.2% | ? | -2.5% | 7.4% | -4.9%
CC(C)n1c(SCc2ccc(Cl)cc2)nc2c1c(=O)[nH]c(=O)n2C | 1.3% | -7.2% | 9.1% | 1.0% | 2.5% | 15.0%
COc1ccc2[nH]c(C)cc(=O)c2c1 | 0.0% | -16.5% | -1.0% | 7.6% | 0.0% | -2.7%
CN(NS(=O)(=O)c1ccc(Cl)cc1)c1nc(C(F)(F)F)nc2ccccc12 | 2.1% | -46.1% | 23.1µM* | -0.3% | ? | -16.9%
CCCn1c(SCC(=O)NC2CCCc3ccccc32)n[nH]c1=O (stereo unspecified) | -0.3% | -12.0% | 2.9% | 18.0% | -0.6% | -4.1%
Cn1c(CNc2ccc(F)cc2)nc2ccccc21 | 2.24µM* | . | ? | 2.24µM* | 9.53µM* | 16.4µM*
Cc1noc2ncnc(Oc3ccc(C(C)(C)C)cc3)c12 | 0.7% | 5.6% | 0.8% | -3.6% | -1.4% | 0.9%
CCC(=O)N1CCN(c2ccc(NC(=O)c3cccs3)cc2)CC1 | 6.7% | 15.3% | ? | 6.1% | -15.7% | 13.6%
Cc1ccccc1NS(=O)(=O)c1nnc(NC(=O)c2ccc(Br)cc2)s1 | -3.6% | . | 17.9% | -4.6% | -16.5% | -0.7%
O=C(O)CSc1nc2sc3c(c2c(=O)n1Cc1ccccc1)CCCCC3 | 23.8% | . | ? | 22.4% | ? | ?
Cc1ccn2c(C(=O)N/N=C/c3ccc(CNC(=O)C(=O)Nc4ccc(C)c(C)c4)o3)c(C)nc2c1 | 1.1% | 28.1% | ? | -0.6% | 6.75µM* | -0.1%
SMILES | NPC1 promoter act | SMN2 splice up | ELG1 repair inh | Rab9 promoter act | FLuc modulator | ELG1 genotox
C=CCC[C@@H](Cc1ccc(F)cc1)C(=O)OC[C@H](C)NC(=O)[C@@H](CC=C)CC(=O)N(CCO)Cc1ccccc1 | . | . | ? | . | . | -4.3%
COc1cc2c(cc1OC)/C(=C/C(=O)c1ccc(C)cc1)NCC2 | -2.3% | . | -8.6% | 5.7% | 16.9µM* | 7.3%
Cc1nc2cc(-c3cccc(F)c3)nn2c(C)c1CCC(=O)NC(C)CCc1ccco1 (stereo unspecified) | -0.1% | 5.3% | ? | -1.8% | 15.1µM* | -5.0%
C/C(=N\Nc1cccc2cccnc12)c1ccc(N)cc1 | 2.82µM* | 11.2µM* | ? | 2.24µM* | 4.26µM* | ?
CC(C)(C)NC(=O)CN(C(=O)CS(=O)CC(=O)Nc1ccc(F)cc1)c1ccccc1 (stereo unspecified) | -8.8% | 4.5% | -5.5% | -6.7% | 3.8% | 0.0%
NC(=O)c1cn(-c2ccccc2)nc1-c1cccnc1 | 2.6% | 9.8% | 2.4% | -3.3% | -2.6% | -4.7%
O=C1Nc2ccccc2N(O)N1c1ccc(S(=O)(=O)N2CCOCC2)cc1 | -2.7% | -0.3%[1.84 µM] | 5.2% | -1.8% | -2.7% | -0.3%
O=S(=O)(CC(CN1CCCC1)N1CCCC1)c1ccc2ccccc2c1 (stereo unspecified) | -25.0% | 22.2% | 11.6µM* | -22.6% | 3.6% | -10.9%
Cc1cc(O)c(/C=N/Nc2ccc(Cl)cc2)c(=O)o1 | 19.9% | -21.1% | 21.3% | 14.8% | 2.69µM* | 9.6%
Cc1ccc(NC(=O)c2ccco2)c(NC(=O)c2ccc(Cl)cc2)c1 | -3.5% | . | -7.1% | -0.3% | -2.4% | -11.0%
CC1=C(C(=O)OCCOc2ccccc2)C(c2ccsc2)NC(=O)N1C (stereo unspecified) | -3.6% | -63.6% | 23.1µM* | -1.1% | -11.1% | -0.9%
O=C(Nc1ccncc1)c1ccccc1F | -2.7% | -8.8% | 10.3µM* | -1.3% | -2.1% | -10.7%
COc1ccccc1N1CCN(C(=O)CSc2ncccc2-c2nc3ccccc3[nH]2)CC1 | 0.4% | -35.5% | ? | 1.4% | 23.9µM* | 4.2%
C/C(=N/NC(=O)c1ccco1)c1cccnc1 | -1.3% | 28.5% | ? | -0.4% | -1.6% | -7.5%
